Screens deposited in PubChem BioAssay by National Center for Advancing Translational Sciences (NCATS).
gsp ag: qHTS for Agonist of gsp, the Etiologic Mutation Responsible for Fibrous Dysplasia/McCune-Albright Syndrome: qHTS; hit rate 0.13% among 340,000; Potency, µM (titrated, usually from 76.9 µM), for the others: at the highest dose activation (cAMP increase), most hits filed as activators; AID 624287, 2012; gsp mutant cells, cAMP HTRF, 30 min; active means well fitted activation curve with a large enough effect; inconclusive means small, poorly fitted or top-dose-only effect, or another doubt; inactive means no such curve, though single readings can be large or run the other way; cell line not stated here;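 further: phosphodiesterase inhibitor Ro 20-1724 added with compounds to block cAMP breakdown; nearly all actives have a fitted effect of over 60% in size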
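Cells stably selected in G418 were plated at 2000/well, grown 16-24 hr, then given compounds in DMSO with the PDE inhibitor […] (300 uM solution added) for 30 min at 37C; cAMP was read by HTRF.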
FUS yeast rescue: qHTS for Suppressors of FUS Proteinopathy: Primary screen using FUS-linked yeast assay; S. cerevisiae FUS-expressing, growth rescue, OD600, 24 h; Potency, µM (doses to about 76.6 µM), hits mostly activators; hit rate 0.24% among 390,000; AID 1347120, 2019;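 further: plate controls were DMSO vehicle for no effect and reference control for full effect; nearly all actives have a fitted effect of over 55% in size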
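FUS-expressing yeast, raffinose-pregrown, induced in 2% galactose minimal medium at OD 0.005; compounds in a dilution series, 24hr at 30C. Growth restoration read as absorbance at 600 nm. CP55940 positive control, DMSO negative.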
gsp antag: qHTS for Antagonists of gsp, the Etiologic Mutation Responsible for Fibrous Dysplasia/McCune-Albright Syndrome: qHTS; Potency, µM (doses to about 76.9 µM), inactives show at the highest dose activity change, negative = inhibition, most hits filed as inhibitors; gsp-mutant cells, cAMP HTRF, 30 min; hit rate 0.4% among 340,000; calls by dose curve; cell line not stated here;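 further: intracellular cAMP measured with PDE inhibitor Ro 20-1724 present during compound exposure; on the % scale 0 is the no-effect control and ±100 the full control effect; nearly all actives have a fitted effect of over 65% in size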
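Cells, 2000/well, grown 16–24 h in DMEM 10% FBS with 0.5 mg/ml G418, then compounds plus […] (300 uM addition stock), 30 min at 37C. cAMP read by HTRF (cAMP-d2 and anti-cAMP antibody-K in lysis buffer) after 30 min RT.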
12-LOX inh: Primary qHTS assay for inhibitors of human arachidonate 12S-lipoxygenase (ALOX12): Round 2; AID 1671190, 2021; hit rate 1.1% among 580,000; Potency, µM (highest dose often 108 µM), for the others: at the highest dose activity change, negative = inhibition, most hits filed as inhibitors; purified 12hLO, xylenol orange hydroperoxide absorbance; Polyunsaturated fatty acid lipoxygenase ALOX12 (Homo sapiens), P18054; further: on the % scale 0 is the no-effect control and ±100 the full control effect
Target sequence (P18054 whole entry, looked up): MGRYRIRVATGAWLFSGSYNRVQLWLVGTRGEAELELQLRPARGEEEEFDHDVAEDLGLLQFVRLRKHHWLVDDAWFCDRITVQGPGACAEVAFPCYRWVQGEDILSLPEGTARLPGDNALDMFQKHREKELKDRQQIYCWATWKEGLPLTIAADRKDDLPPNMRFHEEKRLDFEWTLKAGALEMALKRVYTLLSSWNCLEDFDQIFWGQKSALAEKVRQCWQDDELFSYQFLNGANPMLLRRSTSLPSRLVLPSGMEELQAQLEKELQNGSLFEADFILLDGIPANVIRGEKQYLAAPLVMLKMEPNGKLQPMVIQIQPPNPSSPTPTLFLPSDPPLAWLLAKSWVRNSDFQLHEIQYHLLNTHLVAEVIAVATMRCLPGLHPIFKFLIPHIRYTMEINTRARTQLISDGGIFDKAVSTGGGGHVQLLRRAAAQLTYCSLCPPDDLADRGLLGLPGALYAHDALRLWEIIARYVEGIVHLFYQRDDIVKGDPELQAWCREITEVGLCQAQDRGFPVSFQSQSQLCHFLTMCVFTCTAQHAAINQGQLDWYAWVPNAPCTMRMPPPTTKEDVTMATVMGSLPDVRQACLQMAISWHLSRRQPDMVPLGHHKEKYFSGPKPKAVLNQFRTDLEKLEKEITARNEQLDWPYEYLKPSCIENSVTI
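Hydroperoxide product was detected by ferrous iron/xylenol orange as the 573 to 405 nm absorbance ratio. Arachidonic acid at 40 uM (final) was turned over for 30 min at room temperature by 150 nM human 12hLO, pH 7.0 Hepes buffer, after 15 min compound preincubation.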
Mito fusion act: qHTS Assay for Small Molecule Inhibitors of Mitochondrial Division or Activators of Mitochondrial Fusion; S. cerevisiae fusion-defective mutant growth rescue, CellTiterGlo 48 h; Potency, µM (highest dose often 46.1 µM), for the others: at the highest dose growth rescue (activation), most hits filed as activators; hit rate 0.23% among 320,000; further: % of control where 0% means no effect; nearly all actives have a fitted effect of over 45% in size
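Growth-rescue viability read-out: after 48 h at the non-permissive 37C in glycerol/ethanol YPEG, yeast mitochondrial fusion mutants are measured by CellTiterGlo luminescence; compounds (23 nl pinned per well) restoring growth score as division inhibitors or fusion activators.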
The depositor's hits bear a star; i = inactive; ? = inconclusive; / = no result given; ! = repeats disagree; [ ] = dose if it differs, or a comment. Rows were chosen to be rich in hits. Some 1.6% of all compounds tested hit in one or more screens of this group. Unless noted, the call rests on the fitted dose curve; in most records, active means well fitted curve in the direction sought with a large enough effect; inconclusive means small, poorly fitted or top-dose-only effect, or another doubt; inactive means no such curve, though single readings can be large; an effect the other way counts as inactive or inconclusive. Potency means the concentration at half of the fitted maximal effect.

SMILES	gsp ag	FUS yeast rescue	gsp antag	12-LOX inh	Mito fusion act
CC(=O)c1c(C)[nH]c(-c2csc(NCC(C)C)n2)c1C	/	/	/	24%	/
COc1ccc(-n2nnnc2SCn2nnc3ccccc3c2=O)cc1	/	/	/	-23%	/
COC(=O)c1cc2c(C)nn(C)c2s1	18%[15.4 µM]	i	-1%	0%	5.6µM*
COc1ccc(CCNC(=S)Nc2ccc(OC)cc2)cc1	-122%	i	5%	?	-1%
Cc1cccc(C(=O)Nc2ccc(NC(=S)NC(=O)c3cccc(Cl)c3)cc2)c1	/	/	/	18µM*	/
O=C(Nc1ccc([N+](=O)[O-])cc1)c1ccccc1F	23%	i	2%	2%	5%
CC1C(=O)N2CCCc3cc(S(=O)(=O)N(C)Cc4ccccc4)cc1c32 (stereo not given)	-1%	i	0%	-11%	-3%
CCS(=O)(=O)NCc1ccc2[nH]c3c(c2c1)CCCC3	/	/	/	/	0%
S=C(NCCCCN(Cc1ccc(Cl)cc1)c1ccc(Br)cn1)NCCCc1cnc[nH]1	/	?	/	35µM*	/
O=C(CCc1ncc(-c2ccccc2F)o1)Nc1ccc(F)c(F)c1	/	/	/	-2%	/
O=C(NC(=S)Nc1ccc(S(=O)(=O)Nc2ncccn2)cc1)c1ccc(Br)cc1	-10%[15.4 µM]	i	-10%	20µM*	5%
O=C(Nc1nc2ccc(Cl)cc2s1)c1ccc(Br)o1	-8%	i	3%	-2%	11%
CCc1nnc(NC(=O)[C@@H](NC(=O)c2ccc(C(C)(C)C)cc2)C(C)C)s1	-4%	28µM*	-7%	-1%	14%
Cc1ccc(C(=O)N2CC(Oc3ccc(F)cc3C)C2)cc1	/	/	/	3%[176 µM]	/
Cc1ccc(C)n1-c1sccc1C(=O)O	-5%	13µM*	8%	/	2%
C#CCOCCOCCOCCNc1nc(N2CCN(C(=O)[C@H]([C@@H](C)CC)n3cc(CCCN=C(N)N)nn3)CC2)nc(N2CCN(C(=O)[C@H]([C@@H](C)CC)n3cc(CCC(=O)O)nn3)CC2)n1	/	i	6%	10µM*	/
Cn1c(=O)c(Oc2ccc(F)cc2F)cc2cnc(NC3CCOCC3)nc21	/	/	/	17µM*	/
CNS(=O)(=O)c1ccc(OC)c(-c2nnc3c4ccccc4c(C)nn23)c1	16µM*	i	12%	2%	-1%
CCOC(=O)N1CCN(CC(=O)Nc2nc3ccc(OC)cc3s2)CC1	-40%	i	-3%	45µM*	12%
O=C(NCc1coc(-c2cccs2)n1)c1cc(F)cc(F)c1	/	/	/	5%	/
O=C(c1ccc2c(c1)N(Cc1ccc(F)cc1)C(=O)c1ccccc1S2(=O)=O)N1CCCC1	/	i	/	-1%	/
CCC(C)(C)n1nnnc1C(c1cc2cccc(C)c2[nH]c1=O)N1CCCC1 (stereo not given)	5%	32µM*	-4%	6%	-2%
CCOC(=O)c1ccc(N2CCN(c3cc(C)ccc3C)CC2)c(N)c1	-31%	i	12%	-7%	-12%
Cc1cccc(N=CC=C2OC(C)(C)C(C)(C)O2)c1	-1%[15.4 µM]	i	6%	-4%	1%
O=C1C(Cl)=C(NCCc2ccccc2)C(=O)N1CCc1ccccc1	24%	i	17%	?	0%
SMILES	gsp ag	FUS yeast rescue	gsp antag	12-LOX inh	Mito fusion act
C[C@H](CO)N1C[C@H](C)[C@@H](CN(C)S(=O)(=O)c2ccc(F)cc2)Oc2ncc(Br)cc2C1=O	/	/	/	-22%	/
O=C(COc1ccc([N+](=O)[O-])cc1)NNC(=S)NC(=O)c1ccc(Br)cc1	6%[15.4 µM]	i	/	40µM*	11%
O=[N+]([O-])c1ccc(-c2cnc(SC(c3ccccc3)c3ccccc3)[nH]2)cc1	-6%[15.4 µM]	i	35µM*	-4%	?
COc1ccc(OC)c(C(C)NC(=O)CCc2ncc(-c3ccc(F)cc3)o2)c1 (stereo not given)	/	/	/	27%	/
O=[N+]([O-])c1c(Nc2cccc(O)c2)cc(Cl)c2nonc12	1%	i	35µM*	?	-11%
O=C(C1=C(O)C(=O)N(c2nncs2)C1c1ccccc1)c1cccs1 (stereo not given)	/	/	/	0.56µM*	/
Cc1cc(Cl)ccc1OCc1n[nH]c(=S)n1C1CCCCC1	-2%	i	-6%	?	?
COc1cc(OCc2ccccc2)c2c(CCC(=O)O)cc(=O)oc2c1	27%	/	-11%	-13%	/
Cc1ccc(C2=NC3(CCN(C(=O)COc4cccc(C)c4)CC3)ON2)cc1	/	/	/	89µM*	/
C=CCn1c(SCc2ccc(C(=O)O)cc2)nc2sc(C)c(C)c2c1=O	22%	i	-12%	-15%	30%
CCNc1c(NC(=O)NCc2ccccc2)c(=O)oc2ccccc12	/	/	/	-13%	/
S=C(NN=C(c1ccccc1)c1ccccn1)N(Cc1ccccn1)Cc1ccccn1	-25%	/	-15%	45µM*	/
NNc1cccc2ncccc12	/	/	/	3.5µM*	/
Cc1cn(C(=O)c2ccccc2)c(=S)n1-c1ccc(Br)cc1	-45%	i	-14%	-4%	16µM*
N#C/C(=C\c1ccc(O)c(O)c1)C(=O)Nc1ccccc1	/	i	-22%	50µM*	1%
Cc1ccc(OCC(O)Cn2nc(-c3ccc(F)cc3)oc2=O)cc1 (stereo not given)	/	/	/	0%	/
O=S(=O)(c1ccc(Cl)cc1)c1ccc(-c2ccc(S(=O)(=O)c3ccc(Cl)cc3)cc2)cc1	/	/	/	11µM*	/
C=CCOc1ccc(/C=C2/C(=O)ON=C2C)cc1OC	9%	i	10%	18µM*	-7%
O=C1NC(=O)/C(=C/c2cccc3ccccc23)S1	-27%	i	-26%	-104%	8%
N#Cc1ccc(OCc2cccc3ccccc23)c(Cl)c1	/	/	/	-25%	/
COC(=O)C1=C(C)N(Cc2ccc(Br)cc2)C(=S)NC1c1ccc(F)cc1 (stereo not given)	/	/	/	40µM*	/
Cc1noc(C)c1-c1nccc(-n2ccnc2)n1	/	/	/	45µM*	/
COc1ccc(CCNc2nc(-c3ccncc3)cs2)cc1OC	-2%	i	-15%	0%	-2%
O=C(CSc1nc2ccccc2n1CCc1ccccc1)N1CCOCC1	6%	/	6%	-10%	2%
Cc1cc(Br)ccc1NC(=O)C1C2CCC(O2)C1C(=O)O (stereo not given)	18%	i	10%	5µM*	1%
CSc1cccc(NC(=O)N2CCC(c3cc(-c4cccc(C)c4)n[nH]3)CC2)c1	/	/	/	-3%	/
CCN1CCN(CCNC(=O)c2cc(-c3ccc(Cl)cc3)cn2CC)CC1	/	/	/	-9%	/
O=C(C1CCN(S(=O)(=O)c2cccc3nsnc23)CC1)N1CC=C(c2ccccc2)CC1	10%	i	?	0%	5%
Cc1ccsc1CN(C)C(=O)CC(C)C	/	/	/	-2%	/
O=S(=O)(c1ccc(Nc2ccc(-c3ccc4c(c3)OCCO4)nn2)cc1)N1CCCC1	-74%	i	2%	16%	6%
